Measured values: PubChem BioAssay (Tox21)
Unmarked numbers belong to inactive results. Inconclusive results are not listed. Entries that show only a call come without a potency. Calls of active or inactive are those of the source. Unless noted, calls follow the shape of the dose curve; as a rule, active = well fitted curve in the direction sought with a large enough effect in the repeat runs; inconclusive = weak or mixed curves; inactive = no such curve, though single readings can be large; an effect the other way counts as inactive or inconclusive.

Tests used:
[1] = qHTS assay to identify small molecule antagonists of the estrogen related receptor (ERR) signaling pathway from Tox21 library - cell viability counter screen (AID 1224834); also: nearly all actives have a fitted effect of over 30% in size; also: potency is read from the fitted curve at half-maximal effect
Method in brief: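 ERR reporter cells were plated 6 h before compound addition, then exposed to test compounds in DMSO for 17.5 h at 37 C. Viability was read as CellTiter-Fluor fluorescence after a 30-minute incubation at 37 C.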

[2] = biological target: Luciferin 4-monooxygenase (Photinus pyralis) (UniProt P08659); experiment: qHTS assay to identify small molecule inhibitors of firefly luciferase (AID 1224835); also: nearly all actives have a fitted effect of over 25% in size; also: potency is read from the fitted curve at half-maximal effect
Method in brief: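 Quantitative HTS format; KM concentrations of both substrates. Purified P. pyralis FLuc activity quantified from luminescence images.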

[3] = qHTS assay to identify small molecule agonists of the constitutive androstane receptor (CAR) signaling pathway - cell viability counter screen (AID 1224836); also: nearly all actives have a fitted effect of over 45% in size; also: potency is read from the fitted curve at half-maximal effect
Method in brief: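 Compound titrations (15 concentrations) went onto HepG2-CYP2B6-hCAR cells 4 h after seeding, alongside PK11195 at a final 0.75 uM; a 23 h, 37 C/5% CO2 incubation preceded CellTiter-Fluor viability measurement.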

[4] = qHTS assay to identify small molecule antagonists of the constitutive androstane receptor (CAR) signaling pathway - cell viability counter screen (AID 1224837); also: nearly all actives have a fitted effect of over 45% in size; also: potency is read from the fitted curve at half-maximal effect
Method in brief: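 HepG2 cells stably expressing hCAR and a CYP2B6-2.2kb reporter were plated and pre-incubated 4 hr at 37 C/5% CO2, then given compounds at 15 concentrations plus 50 nM CITCO (final). After 23 hr, viability was read by CellTiter-Fluor fluorescence.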

[5] = biological target: Nuclear receptor subfamily 1 group I member 3 (Homo sapiens) (UniProt Q14994); experiment: qHTS assay to identify small molecule antagonists of the constitutive androstane receptor (CAR) signaling pathway (AID 1224838); also: nearly all actives have a fitted effect of over 40% in size; also: potency is read from the fitted curve at half-maximal effect
Method in brief: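 HepG2 cells stably co-transfected with hCAR and a CYP2B6-2.2kb luciferase reporter were seeded 4 h before compound addition at 15 concentrations. Cells were stimulated with 50 nM CITCO (final) for 24 h at 37 C; luciferase luminescence was then read.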

[6] = biological target: Nuclear receptor subfamily 1 group I member 3 (Homo sapiens) (UniProt Q14994); experiment: qHTS assay to identify small molecule agonists of the constitutive androstane receptor (CAR) signaling pathway (AID 1224839);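 also: HepG2 cells stably carrying human CAR and a CYP2B6 luciferase reporter; nearly all actives have a fitted effect of over 15% in size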
Method in brief: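 In this screen, CAR-driven CYP2B6 promoter activity is measured by luminescence in HepG2-CYP2B6-hCAR cells after 24 h with test compounds and 0.75 uM PK11195 (final concentration).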

[7] = qHTS assay to identify small molecule antagonists of the estrogen related receptor signaling pathway with the pleiotropic PPARgamma coactivator (PGC) from Tox21 10K library - cell viability counter screen (AID 1224840; active = well fitted cell-killing curve with a large enough effect in the repeat runs, not every such curve was filed as active; also: nearly all actives have a fitted effect of over 40% in size; also: potency is read from the fitted curve at half-maximal effect)
Method in brief: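 PGC/ERR cells were seeded at 2,000 cells/well and left 6 hours at 37 C/5% CO2 before pin-tool addition of compounds in DMSO. After 17.5 hours at 37 C, CellTiter-Fluor was added and fluorescence read 30 minutes later.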

[8] = biological target: Thyrotropin receptor (Homo sapiens) (UniProt P16473); experiment: qHTS assay to identify small molecule agonists of the thyroid stimulating hormone receptor (TSHR) signaling pathway (AID 1224843; calls by dose curve; also: nearly all actives have a fitted effect of over 45% in size)
Method in brief: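 Cell line HEK293 with TSHR; density 800/well. Exposure 30 min RT. Readout HTRF cAMP (cAMP-d2/anti-cAMP-cryptate), 1 h RT before reading.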

[9] = qHTS assay to identify small molecule agonists of the hypoxia (HIF-1) signaling pathway - cell viability counter screen (AID 1224844; calls by dose curve; also: nearly all actives have a fitted effect of over 50% in size; also: potency is read from the fitted curve at half-maximal effect)
Method in brief: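 HRE-bla ME-180 cells in medium with 0.5% dialyzed FBS were preincubated 5 hrs at 37C, exposed to compounds for 17 hrs, then viability was read as CellTiter-Glo luminescence after 30 min at room temperature, in the reporter wells.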

[10] = qHTS assay to identify small molecule agonists of H2AX (AID 1224845; active = well fitted activation curve with a large enough effect in the signal ratio in the repeat runs, not every such curve was filed as active; the % refers to the signal ratio; also: potency is read from the fitted curve at half-maximal effect)
Method in brief: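 Wild-type CHO-K1 cells plated overnight, then exposed 3 hr at 37C to compounds at 15 concentrations (0.76% DMSO). Lysed, then HTRF anti-pH2AX(S139)-cryptate/anti-H2AX-d2 detection after 24 hr at room temperature; emissions 665 and 620 nm.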

[11] = qHTS assay to identify small molecule agonists of the hypoxia (HIF-1) signaling pathway (AID 1224846; active = well fitted activation curve with a large enough effect in the signal ratio in the repeat runs, not every such curve was filed as active; the % refers to the signal ratio)
Method in brief: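 HRE-bla ME-180 cells (beta-lactamase reporter under hypoxia response element) were plated at 2,000 cells/well in medium with 0.5% dialyzed FBS, rested 5 hrs, then given compounds in DMSO for 17 hrs at 37C, 5% CO2. Reporter induction was read with CCF4-AM FRET substrate.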

[12] = qHTS assay to identify small molecule agonists of H2AX - cell viability counter screen (AID 1224847; calls by dose curve; also: top concentration of the series differs between compounds; nearly all actives have a fitted effect of over 30% in size)
Method in brief: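 Read-out: CellTiter-Glo luminescence, 30 min RT. Cells: wild-type CHO-K1, 1000/well, 10% FBS, plated overnight at 37C. Treatment: 15 concentrations, 3 hr, 37C, 0.76% DMSO.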

[13] = qHTS RealTime-Glo MT Cell Viability Assay in HepG2 cells - 24 hour (AID 1224867); also: nearly all actives have a fitted effect of over 50% in size; also: potency is read from the fitted curve at half-maximal effect
Method in brief: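 Compound treatment began 5 h after plating HepG2 cells (600/well) with NanoLuc luciferase and prosubstrate. Plates stayed at 37 C for 40 h; luminescence was captured at six time points, 0 h through 40 h.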

[14] = A CellTox Green Cytotoxicity Assay to monitor cytotoxicity in HEK293 cells - 0 hour (AID 1224869); also: nearly all actives have a fitted effect of over 50% in size
Method in brief: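 HEK293 cells premixed with CellTox Green dye were seeded at 600 cells/well and left 5 h at 37 C/5% CO2 before pin transfer of 23 nL compound in DMSO. Fluorescence from dye bound to dead-cell DNA was read during 40 h treatment.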

[15] = qHTS RealTime-Glo MT Cell Viability Assay in HepG2 cells - 40 hour (AID 1224870); also: nearly all actives have a fitted effect of over 50% in size
Method in brief: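 HepG2 cells mixed with RealTime-Glo MT reagents (NanoLuc plus cell-permeant prosubstrate) were seeded at 600 cells/well, incubated 5 h at 37 C/5% CO2, then pinned with compounds in DMSO; nonlytic luminescence tracked viability during 40 h treatment.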

[16] = qHTS assay to identify small molecule antagonists of the estrogen related receptor signaling pathway with the pleiotropic PPARgamma coactivator (PGC) from Tox21 10K library (AID 1224841; call rule not given here)
Method in brief: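 PGC/ERR reporter cells were seeded at 2,000 cells/well and held 6 hours at 37 C/5% CO2 before pin-tool addition of compounds in DMSO. After 18 hours at 37 C, One-Glo was added and luminescence read after 30 minutes at room temperature.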

[17] = qHTS assay to identify small molecule agonists of the estrogen related receptor signaling pathway with the pleiotropic PPARgamma coactivator (PGC) from Tox21 10K library (AID 1224842); also: nearly all actives have a fitted effect of over 15% in size
Method in brief: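 PGC/ERR reporter cells (NTP line) were seeded 2,000 per well, rested 6 h at 37 C/5% CO2, then pin-dosed with compounds in DMSO for 18 h at 37 C; luciferase read by One-Glo luminescence after 30 min at room temperature.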

[18] = qHTS assay to identify small molecule antagonists of the estrogen related receptor (ERR) signaling pathway from Tox21 library (AID 1224848); also: nearly all actives have a fitted effect of over 50% in size
Method in brief: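 Screening used an ERR reporter line supplied by NTP, exposed for 18 h at 37 C to library compounds delivered in DMSO. Signal was luciferase luminescence developed with ONE-Glo at room temperature for 30 min.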

[19] = qHTS assay to identify small molecule agonists of the estrogen related receptor (ERR) signaling pathway from Tox21 library (AID 1224849; calls by dose curve; also: nearly all actives have a fitted effect of over 15% in size); settings: ERR reporter cell line, ONE-Glo luciferase, 18 h; at 92.4 µM (top of the series) unless noted
Method in brief: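 ERR reporter cell line (NTP) seeded, rested 6 h at 37 C/5% CO2, then pinned with Tox21 compounds in DMSO. After 18 h at 37 C, ONE-Glo luciferase luminescence was read following 30 min at room temperature.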

[20] = qHTS RealTime-Glo MT Cell Viability Assay in HEK293 cells - 32 hour (AID 1224868)
Method in brief: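 Quantitative high-throughput screen of the Tox21 10K library in HEK293: cells and RealTime-Glo reagents plated together, compound added at 5 h, luminescence monitored through 40 h at 37 C.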

Chain of Nuclear receptor subfamily 1 group I member 3 (Homo sapiens) (Q14994 whole entry, looked up): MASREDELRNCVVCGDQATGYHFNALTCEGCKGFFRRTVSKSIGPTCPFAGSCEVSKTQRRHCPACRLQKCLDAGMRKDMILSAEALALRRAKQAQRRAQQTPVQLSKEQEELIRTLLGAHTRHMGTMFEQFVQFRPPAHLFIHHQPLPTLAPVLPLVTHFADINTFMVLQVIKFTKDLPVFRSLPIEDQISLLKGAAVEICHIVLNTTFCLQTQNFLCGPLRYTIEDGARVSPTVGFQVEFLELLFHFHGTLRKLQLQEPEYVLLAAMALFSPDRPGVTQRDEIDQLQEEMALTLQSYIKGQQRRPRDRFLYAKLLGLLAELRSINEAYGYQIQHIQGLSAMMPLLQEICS
Chain of Luciferin 4-monooxygenase (Photinus pyralis) (P08659 whole entry, looked up): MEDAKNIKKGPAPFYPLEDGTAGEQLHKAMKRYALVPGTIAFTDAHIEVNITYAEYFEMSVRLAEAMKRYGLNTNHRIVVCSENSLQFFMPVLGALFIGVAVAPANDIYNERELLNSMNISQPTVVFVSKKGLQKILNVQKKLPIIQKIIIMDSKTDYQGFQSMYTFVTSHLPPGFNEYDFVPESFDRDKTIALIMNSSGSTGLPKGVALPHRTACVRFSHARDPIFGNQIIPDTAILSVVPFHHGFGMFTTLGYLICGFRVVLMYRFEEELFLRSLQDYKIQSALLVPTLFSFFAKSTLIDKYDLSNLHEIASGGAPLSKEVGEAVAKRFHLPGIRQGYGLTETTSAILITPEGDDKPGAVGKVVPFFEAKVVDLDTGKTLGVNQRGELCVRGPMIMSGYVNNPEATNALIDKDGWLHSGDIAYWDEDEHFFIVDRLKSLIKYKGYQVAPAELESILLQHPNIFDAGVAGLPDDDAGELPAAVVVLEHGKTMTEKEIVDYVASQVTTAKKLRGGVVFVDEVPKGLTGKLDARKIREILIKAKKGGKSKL
Chain of Thyrotropin receptor (Homo sapiens) (P16473 whole entry, looked up): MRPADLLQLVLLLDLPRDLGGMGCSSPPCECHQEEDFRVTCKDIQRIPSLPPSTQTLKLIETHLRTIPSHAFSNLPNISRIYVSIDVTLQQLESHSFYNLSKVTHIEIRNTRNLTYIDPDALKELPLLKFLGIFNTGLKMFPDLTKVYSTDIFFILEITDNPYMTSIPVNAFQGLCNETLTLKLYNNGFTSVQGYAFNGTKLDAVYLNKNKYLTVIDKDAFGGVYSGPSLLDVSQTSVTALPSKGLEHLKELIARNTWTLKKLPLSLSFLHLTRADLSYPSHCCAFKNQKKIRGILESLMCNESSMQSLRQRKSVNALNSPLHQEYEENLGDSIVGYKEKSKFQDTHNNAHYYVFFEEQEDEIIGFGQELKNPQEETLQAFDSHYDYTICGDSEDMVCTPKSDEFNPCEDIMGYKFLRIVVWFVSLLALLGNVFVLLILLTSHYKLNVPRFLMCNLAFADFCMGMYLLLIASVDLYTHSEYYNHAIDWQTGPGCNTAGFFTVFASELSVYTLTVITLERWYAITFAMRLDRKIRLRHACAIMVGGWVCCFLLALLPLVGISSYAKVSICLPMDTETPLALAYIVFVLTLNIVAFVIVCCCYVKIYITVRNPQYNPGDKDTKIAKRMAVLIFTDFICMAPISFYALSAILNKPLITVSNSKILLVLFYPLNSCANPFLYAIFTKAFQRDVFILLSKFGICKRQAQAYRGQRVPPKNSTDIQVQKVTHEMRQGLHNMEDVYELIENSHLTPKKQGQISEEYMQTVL

Compound: CCC(C)Br (configuration not stated)
- Potency [1]: inactive
- Potency [2]: inactive
- Potency [3]: inactive
- Potency [4]: inactive
- Potency [5]: inactive
- Potency [6]: inactive
- Potency [7]: inactive
- Potency [8]: inactive
- Potency [9]: inactive
- Potency [10]: inactive
- Potency [11]: inactive
- Potency [12]: inactive
- Potency [13]: inactive
- Potency [14]: inactive
- Potency [15]: inactive

Compound: ClCBr
- Potency [1]: inactive
- Potency [2]: inactive
- Potency [3]: inactive
- Potency [4]: inactive
- Potency [5]: inactive
- Potency [6]: inactive
- Potency [7]: inactive
- Potency [16]: inactive
- Potency [17]: inactive
- Potency [8]: inactive
- Potency [9]: inactive
- Potency [10]: inactive
- Potency [11]: inactive
- Potency [12]: inactive
- Potency [18]: inactive
- activity change, positive = activation [19]: 5.96%
- Potency [13]: inactive
- Potency [14]: inactive
- Potency [15]: inactive

Compound: CC(Cl)CCl (configuration not stated)
- Potency [1]: inactive
- Potency [2]: inactive
- Potency [3]: inactive
- Potency [4]: inactive
- Potency [5]: inactive
- Potency [6]: inactive
- Potency [7]: inactive
- Potency [8]: inactive
- Potency [9]: inactive
- Potency [10]: inactive
- Potency [11]: inactive
- Potency [12]: inactive
- Potency [13]: inactive
- Potency [20]: inactive
- Potency [14]: inactive
- Potency [15]: inactive

Compound: C=CCBr
- Potency [1]: inactive
- Potency [2]: inactive
- Potency [3]: inactive
- Potency [4]: inactive
- Potency [5]: inactive
- Potency [6]: inactive
- Potency [7]: inactive
- Potency [8]: inactive
- Potency [9]: inactive
- Potency [10]: inactive
- Potency [11]: inactive
- Potency [12]: inactive
- Potency [13]: inactive
- Potency [14]: inactive

Compound: CN(C)CCc1c[nH]c2ccccc12
- Potency [1]: inactive
- Potency [2]: inactive
- Potency [3]: inactive
- Potency [4]: inactive
- Potency [5]: inactive
- Potency [6]: inactive
- Potency [7]: inactive
- Potency [8]: inactive
- Potency [9]: inactive
- Potency [10]: inactive
- Potency [11]: inactive
- Potency [12]: inactive
- Potency [13]: inactive
- Potency [20]: inactive
- Potency [14]: inactive
- Potency [15]: inactive

Compound: Clc1c(Cl)c(Cl)c(Cl)c(Cl)c1Cl
- viability change, negative = cytotoxic [1]: 3.08% [at 8.39 µM]
- activity change, negative = inhibition [2]: 2.81% [at 10.5 µM]
- viability change, negative = cytotoxic [3]: -2.28% [at 8.39 µM]
- activity change, negative = cytotoxicity [4]: 2.2% [at 8.39 µM]
- activity, negative = inhibition [5]: 2.04% [at 8.39 µM]
- activation [6]: -1% [at 8.39 µM]
- viability change, negative = cytotoxic [7]: 8.1% [at 8.39 µM]
- activation [8]: -17.5% [at 8.39 µM]
- activity change, negative = cytotoxicity [9]: 4.74% [at 6.97 µM]
- activation (H2AX phosphorylation) [10]: -0.165% [at 14 µM]
- activation [11]: -0.723% [at 7.01 µM]
- activity change, negative = cytotoxicity [12]: -1.8% [at 14 µM]
- activity change, negative = cytotoxicity [13]: -0.564% [at 6.97 µM]
- activity change, negative = cytotoxic [20]: 0.699% [at 6.97 µM]
- cytotoxicity [14]: -0.372% [at 6.97 µM]
- activity change, negative = cytotoxic [15]: 0.985% [at 6.97 µM]

Compound: Cc1ccc([N+](=O)[O-])[c]2c1[O][Hg]2
- Potency [1]: 5.31 µM (active)
- Potency [2]: 17.4 µM (active)
- Potency [3]: 9.44 µM (active)
- Potency [4]: 6.68 µM (active)
- Potency [5]: 9.44 µM (active)
- Potency [6]: inactive
- Potency [7]: 5.96 µM (active)
- Potency [9]: 2.13 µM (active)
- Potency [10]: 695 nM (active)
- Potency [13]: 2.39 µM (active)
- Potency [14]: inactive
